Experiments:
Test in all cases: SPOT peptide array binding signal intensity (averaged, normalized) (arbitrary units (background-subtracted, floor 0; scale differs between SH3 domains)); higher = stronger binding of the SH3 domain to the peptide
[1] = target: AgAbp1
Method in brief: (§1)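 The binding signal is the normalized, background-subtracted spot intensity averaged over replicates; its arbitrary units differ between domains. It was obtained by incubating 10 μg/ml GST-fused SH3 domains from four yeast species overnight at 4°C in TBS-based blocking buffer on cellulose membranes with synthetic 15-mer peptides, cysteines replaced by serines, then detecting with anti-GST antibody, HRP anti-mouse secondary and luminol.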

[2] = target: AgBbc1
Method in brief: as §1

[3] = target: AgBem1-D1
Method in brief: as §1

[4] = target: AgBzz1-D1
Method in brief: as §1

[5] = target: AgBzz1-D2
Method in brief: as §1

[6] = target: AgCyk3
Method in brief: as §1

[7] = target: AgFus1
Method in brief: as §1

[8] = target: AgHof1
Method in brief: as §1

[9] = target: AgHse1
Method in brief: as §1

[10] = target: AgLsb1
Method in brief: as §1

[11] = target: AgLsb4
Method in brief: as §1

[12] = target: AgMyo5
Method in brief: as §1

[13] = target: AgNbp2
Method in brief: as §1

[14] = target: AgRvs167
Method in brief: as §1

[15] = target: AgSho1
Method in brief: as §1

[16] = target: AgSla1-D1-D2
Method in brief: as §1

[17] = target: AgSla1-D3
Method in brief: as §1

[18] = target: CaAbp1-D1
Method in brief: as §1

[19] = target: CaAbp1-D2
Method in brief: as §1

[20] = target: CaBbc1
Method in brief: as §1

[21] = target: CaBem1-D1
Method in brief: as §1

[22] = target: CaBzz1-D1
Method in brief: as §1

[23] = target: CaBzz1-D2
Method in brief: as §1

[24] = target: CaCyk3
Method in brief: as §1

[25] = target: CaFus1
Method in brief: as §1

[26] = target: CaHof1
Method in brief: as §1

[27] = target: CaHse1
Method in brief: as §1

[28] = target: CaLsb1
Method in brief: as §1

[29] = target: CaLsb4
Method in brief: as §1

[30] = target: CaMyo5
Method in brief: as §1

[31] = target: CaNbp2
Method in brief: as §1

[32] = target: CaRvs167
Method in brief: as §1

[33] = target: CaRvs167-3
Method in brief: as §1

[34] = target: CaSho1
Method in brief: as §1

[35] = target: CaSla1-D1-D2
Method in brief: as §1

[36] = target: CaSla1-D3
Method in brief: as §1

[37] = target: ScAbp1
Method in brief: as §1

[38] = target: ScBbc1
Method in brief: as §1

[39] = target: ScBem1-D1
Method in brief: as §1

[40] = target: ScBzz1-D1
Method in brief: as §1

[41] = target: ScBzz1-D2
Method in brief: as §1

[42] = target: ScCyk3
Method in brief: as §1

[43] = target: ScFus1
Method in brief: as §1

[44] = target: ScHof1
Method in brief: as §1

[45] = target: ScHse1
Method in brief: as §1

[46] = target: ScLsb1
Method in brief: as §1

[47] = target: ScLsb2
Method in brief: as §1

[48] = target: ScLsb3
Method in brief: as §1

[49] = target: ScLsb4
Method in brief: as §1

[50] = target: ScMyo3
Method in brief: as §1

[51] = target: ScMyo5
Method in brief: as §1

[52] = target: ScNbp2
Method in brief: as §1

[53] = target: ScPex13
Method in brief: as §1

[54] = target: ScRvs167
Method in brief: as §1

[55] = target: ScSho1
Method in brief: as §1

[56] = target: ScSla1-D1-D2
Method in brief: as §1

[57] = target: ScSla1-D3
Method in brief: as §1

[58] = target: SpAbp1-D1
Method in brief: as §1

[59] = target: SpBbc1
Method in brief: as §1

[60] = target: SpBzz1-D1
Method in brief: as §1

[61] = target: SpBzz1-D2
Method in brief: as §1

[62] = target: SpCyk3
Method in brief: as §1

[63] = target: SpHof1
Method in brief: as §1

[64] = target: SpHof1-2
Method in brief: as §1

[65] = target: SpHof1-3
Method in brief: as §1

[66] = target: SpHse1
Method in brief: as §1

[67] = target: SpLsb1
Method in brief: as §1

[68] = target: SpLsb4
Method in brief: as §1

[69] = target: SpMyo1
Method in brief: as §1

[70] = target: SpNbp2
Method in brief: as §1

[71] = target: SpPex13
Method in brief: as §1

[72] = target: SpRvs167
Method in brief: as §1

[73] = target: SpSla1-D1-D2
Method in brief: as §1

[74] = target: SpSla1-D3
Method in brief: as §1

In the case of PKRRAPPPVPKKPSS, the “SPOT peptide array binding signal intensity” value [1] is reported as 5860, the “SPOT peptide array binding signal intensity” value [2] is reported as 1440 and the “SPOT peptide array binding signal intensity” value [3] is reported as 221. For the same binder, the “SPOT peptide array binding signal intensity” value [4] was 2030, the “SPOT peptide array binding signal intensity” value [5] was 987 and the “SPOT peptide array binding signal intensity” value [6] was 1. For the same binder, the “SPOT peptide array binding signal intensity” value [7] was 21.5, the “SPOT peptide array binding signal intensity” value [8] was 530 and the “SPOT peptide array binding signal intensity” value [9] was 122. The “SPOT peptide array binding signal intensity” value [10] was 784, the “SPOT peptide array binding signal intensity” value [11] was 158 and the “SPOT peptide array binding signal intensity” value [12] was 73.5. For the same binder, the “SPOT peptide array binding signal intensity” value [13] was 5620, the “SPOT peptide array binding signal intensity” value [14] was 100 and the “SPOT peptide array binding signal intensity” value [15] was 479. The “SPOT peptide array binding signal intensity” value [16] was 96, the “SPOT peptide array binding signal intensity” value [17] was 856 and the “SPOT peptide array binding signal intensity” value [18] was 2910. For the same binder, the “SPOT peptide array binding signal intensity” value [19] was 5120, the “SPOT peptide array binding signal intensity” value [20] was 1940 and the “SPOT peptide array binding signal intensity” value [21] was 110. The “SPOT peptide array binding signal intensity” value [22] was 6700, the “SPOT peptide array binding signal intensity” value [23] was 5750 and the “SPOT peptide array binding signal intensity” value [24] was 142. The “SPOT peptide array binding signal intensity” value [25] was 188, the “SPOT peptide array binding signal intensity” value [26] was 0.5 and the “SPOT peptide array binding signal intensity” value [27] was 788. The “SPOT peptide array binding signal intensity” value [28] was 0.5, the “SPOT peptide array binding signal intensity” value [29] was 2470 and the “SPOT peptide array binding signal intensity” value [30] was 2. The “SPOT peptide array binding signal intensity” value [31] was 3070, the “SPOT peptide array binding signal intensity” value [32] was 104 and the “SPOT peptide array binding signal intensity” value [33] was 7.5. The “SPOT peptide array binding signal intensity” value [34] was 93, the “SPOT peptide array binding signal intensity” value [35] was 3270 and the “SPOT peptide array binding signal intensity” value [36] was 1040. The “SPOT peptide array binding signal intensity” value [37] was 3020, the “SPOT peptide array binding signal intensity” value [38] was 651 and the “SPOT peptide array binding signal intensity” value [39] was 40. For the same binder, the “SPOT peptide array binding signal intensity” value [40] was 2560, the “SPOT peptide array binding signal intensity” value [41] was 83.5 and the “SPOT peptide array binding signal intensity” value [42] was 6. For the same binder, the “SPOT peptide array binding signal intensity” value [43] was 14, the “SPOT peptide array binding signal intensity” value [44] was at most 0 and the “SPOT peptide array binding signal intensity” value [45] was 326. For the same binder, the “SPOT peptide array binding signal intensity” value [46] was 488, the “SPOT peptide array binding signal intensity” value [47] was 800 and the “SPOT peptide array binding signal intensity” value [48] was 4240. The “SPOT peptide array binding signal intensity” value [49] was 78.5, the “SPOT peptide array binding signal intensity” value [50] was 865 and the “SPOT peptide array binding signal intensity” value [51] was 436. For the same binder, the “SPOT peptide array binding signal intensity” value [52] was 5110, the “SPOT peptide array binding signal intensity” value [53] was 560 and the “SPOT peptide array binding signal intensity” value [54] was 1250. The “SPOT peptide array binding signal intensity” value [55] was 1580, the “SPOT peptide array binding signal intensity” value [56] was 3720 and the “SPOT peptide array binding signal intensity” value [57] was 1510. The “SPOT peptide array binding signal intensity” value [58] was 1910, the “SPOT peptide array binding signal intensity” value [59] was 144 and the “SPOT peptide array binding signal intensity” value [60] was 2040. The “SPOT peptide array binding signal intensity” value [61] was 863, the “SPOT peptide array binding signal intensity” value [62] was 2.5 and the “SPOT peptide array binding signal intensity” value [63] was 165. The “SPOT peptide array binding signal intensity” value [64] was 21, the “SPOT peptide array binding signal intensity” value [65] was 290 and the “SPOT peptide array binding signal intensity” value [66] was 143. For the same binder, the “SPOT peptide array binding signal intensity” value [67] was 1820, the “SPOT peptide array binding signal intensity” value [68] was 1020 and the “SPOT peptide array binding signal intensity” value [69] was 584. For the same binder, the “SPOT peptide array binding signal intensity” value [70] was 38.5, the “SPOT peptide array binding signal intensity” value [71] was 11 and the “SPOT peptide array binding signal intensity” value [72] was 803. The “SPOT peptide array binding signal intensity” value [73] was 1990 and the “SPOT peptide array binding signal intensity” value [74] was at most 0.

With RKRAPTPPAPSRSEK the “SPOT peptide array binding signal intensity” value [1] was 639, the “SPOT peptide array binding signal intensity” value [2] was 146 and the “SPOT peptide array binding signal intensity” value [3] was 112. For the same binder, the “SPOT peptide array binding signal intensity” value [4] was 128, the “SPOT peptide array binding signal intensity” value [5] was 98 and the “SPOT peptide array binding signal intensity” value [6] was 2. The “SPOT peptide array binding signal intensity” value [7] was at most 0, the “SPOT peptide array binding signal intensity” value [8] was 25 and the “SPOT peptide array binding signal intensity” value [9] was 171. For the same binder, the “SPOT peptide array binding signal intensity” value [10] was 253, the “SPOT peptide array binding signal intensity” value [11] was 35.5 and the “SPOT peptide array binding signal intensity” value [12] was 0.5. For the same binder, the “SPOT peptide array binding signal intensity” value [13] was 1300, the “SPOT peptide array binding signal intensity” value [14] was 4.33 and the “SPOT peptide array binding signal intensity” value [15] was 5. For the same binder, the “SPOT peptide array binding signal intensity” value [16] was 167, the “SPOT peptide array binding signal intensity” value [17] was 21.8 and the “SPOT peptide array binding signal intensity” value [18] was 3830. The “SPOT peptide array binding signal intensity” value [19] was 3240, the “SPOT peptide array binding signal intensity” value [20] was 426 and the “SPOT peptide array binding signal intensity” value [21] was 306. The “SPOT peptide array binding signal intensity” value [22] was 2860, the “SPOT peptide array binding signal intensity” value [23] was 3180 and the “SPOT peptide array binding signal intensity” value [24] was 12. For the same binder, the “SPOT peptide array binding signal intensity” value [25] was 106, the “SPOT peptide array binding signal intensity” value [26] was 0.25 and the “SPOT peptide array binding signal intensity” value [27] was 3.25. For the same binder, the “SPOT peptide array binding signal intensity” value [28] was 5.5, the “SPOT peptide array binding signal intensity” value [29] was 249 and the “SPOT peptide array binding signal intensity” value [30] was 3.5. The “SPOT peptide array binding signal intensity” value [31] was 797, the “SPOT peptide array binding signal intensity” value [32] was 27.8 and the “SPOT peptide array binding signal intensity” value [33] was 20.2. For the same binder, the “SPOT peptide array binding signal intensity” value [34] was 4, the “SPOT peptide array binding signal intensity” value [35] was 1150 and the “SPOT peptide array binding signal intensity” value [36] was at most 0. For the same binder, the “SPOT peptide array binding signal intensity” value [37] was 187, the “SPOT peptide array binding signal intensity” value [38] was 114 and the “SPOT peptide array binding signal intensity” value [39] was 21.5. The “SPOT peptide array binding signal intensity” value [40] was 128, the “SPOT peptide array binding signal intensity” value [41] was 26 and the “SPOT peptide array binding signal intensity” value [42] was 9.5. For the same binder, the “SPOT peptide array binding signal intensity” value [43] was at most 0, the “SPOT peptide array binding signal intensity” value [44] was 0.75 and the “SPOT peptide array binding signal intensity” value [45] was 762. The “SPOT peptide array binding signal intensity” value [46] was 89.5, the “SPOT peptide array binding signal intensity” value [47] was 6 and the “SPOT peptide array binding signal intensity” value [48] was 1010. For the same binder, the “SPOT peptide array binding signal intensity” value [49] was 31.5, the “SPOT peptide array binding signal intensity” value [50] was 5 and the “SPOT peptide array binding signal intensity” value [51] was 1.5. The “SPOT peptide array binding signal intensity” value [52] was 2100, the “SPOT peptide array binding signal intensity” value [53] was 30.5 and the “SPOT peptide array binding signal intensity” value [54] was 544. For the same binder, the “SPOT peptide array binding signal intensity” value [55] was 172, the “SPOT peptide array binding signal intensity” value [56] was 1970 and the “SPOT peptide array binding signal intensity” value [57] was 46.5. The “SPOT peptide array binding signal intensity” value [58] was 1150, the “SPOT peptide array binding signal intensity” value [59] was at most 0 and the “SPOT peptide array binding signal intensity” value [60] was 428.
